Measurements taken from PubChem BioAssay (NCI).
Compounds without any hit were thinned out: in the full panel of roughly 83,000, 20% have a hit.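 In brief: 96-well plates, 48 h treatment, single concentration, percent growth endpoint.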 Calls of active or inactive are those of the source. The calls were made as follows: active = growth percent below 10; inactive = the rest.

Legend:
Assay in all cases: NCI-60 one-dose screen, 48 h (100 = growth as untreated, 0 = no growth, -100 = all killed)
Conditions in all cases: 10 µM unless noted
[1] = test system: NCI-H23 lung
[2] = test system: NCI-H226 lung
[3] = test system: NCI-H322M lung
[4] = test system: HOP-62 NSCLC
[5] = test system: NCI-H460 lung
[6] = test system: HOP-92 NSCLC
[7] = test system: NCI-H522 lung
[8] = test system: A549/ATCC NSCLC
[9] = test system: 786-0 renal
[10] = test system: COLO 205 colon
[11] = test system: DU-145 prostate
[12] = test system: K-562 leukemia
[13] = test system: MALME-3M melanoma
[14] = test system: MDA-MB-231 breast
[15] = test system: RXF 393 renal
[16] = test system: SF-268 CNS
[17] = test system: SF-295 CNS
[18] = test system: SF-539 CNS
[19] = test system: UACC-257 melanoma
[20] = test system: M14 melanoma

Measured: growth

COC(=O)Cn1c2c(c3c(OC)cccc31)C(=O)c1ccccc1-2
inactive: [1] 91.2% | [2] 91.4% | [3] 113% | [4] 87% | [5] 112% | [6] 70.3% | [7] 101% | [8] 100% | [9] 86.6% | [10] 104% | [11] 104% | [12] 91.7% | [13] 95.5% | [14] 98.5% | [15] 114% | [16] 97% | [17] 107% | [18] 101% | [19] 101% | [20] 103%

Nc1nc(N)c2c(n1)NC(c1cccc(Nc3ccnc4cc(C(F)(F)F)ccc34)c1)CC(c1ccc3c(c1)OCO3)=N2 (stereo not given)
inactive: [1] 82.4% | [2] 97.7% | [3] 96.2% | [4] 65.7% | [5] 58.8% | [6] 54.4% | [7] 42.2% | [8] 60.3% | [9] 72.6% | [10] 66.2% | [11] 86.9% | [12] 16.1% | [13] 72.5% | [14] 86.1% | [15] 52.2% | [16] 68.2% | [17] 80% | [18] 95.4% | [19] 77.7% | [20] 67.3%

Cc1[nH]c(C(=O)Nc2ccccc2OC2CCN(CCN3CCOCC3)CC2)c(Cl)c1Cl
inactive: [1] 97.6% | [2] 79.6% | [3] 99.9% | [4] 89.9% | [5] 108% | [6] 70.9% | [7] 47.6% | [8] 99% | [9] 57.5% | [10] 102% | [11] 105% | [12] 57.5% | [13] 106% | [14] 75.9% | [15] 83.6% | [16] 81.5% | [17] 97.7% | [18] 89.6% | [19] 115% | [20] 106%

O=c1oc2c(cc1-c1ccccc1)c(=O)[nH]c1ccccc12
inactive: [1] 95.8% | [2] 102% | [3] 104% | [4] 106% | [5] 105% | [6] 103% | [7] 94.2% | [8] 97.7% | [9] 85.9% | [10] 107% | [11] 105% | [12] 89.2% | [13] 95.7% | [14] 96.8% | [15] 102% | [16] 100% | [17] 94.6% | [18] 106% | [19] 100% | [20] 99.7%

Cc1ccc(OCCOCCOCCOc2ccc(C)n(O)c2=S)c(=S)n1O
inactive: [1] 44.9% | [2] 29% | [3] 40.6% | [4] 30.3% | [5] 17.3% | [6] 81.1% | [7] 22.5% | [8] 29.9% | [9] 40.9% | [11] 50.5% | [12] 18.9% | [13] 47% | [14] 28.3% | [15] 66% | [16] 29% | [17] 29.1% | [18] 45.8% | [19] 68.4% | [20] 36%
active: [10] 7.96%

COC(=O)/C=C1/SC(=Nc2ccc(F)cc2)N(CCc2c[nH]c3ccc(O)cc23)C1=O
inactive: [1] 62.2% | [2] 62.5% | [3] 92.1% | [4] 27.6% | [5] 25.3% | [6] 40.2% | [7] 23.6% | [8] 69.5% | [9] 40.6% | [10] 78.2% | [11] 37.2% | [12] 37.7% | [13] 58.9% | [14] 59.3% | [15] 32% | [16] 45.9% | [17] 61.5% | [18] 45.3% | [19] 39.4% | [20] 40.1%

O=C(C[C@]1(O)C(=O)Nc2ccc(Br)cc21)c1ccco1
inactive: [1] 97% | [2] 92.9% | [3] 93.8% | [4] 106% | [5] 105% | [6] 102% | [7] 88.3% | [8] 104% | [9] 108% | [10] 106% | [11] 106% | [12] 93.8% | [13] 84.1% | [14] 98.6% | [15] 108% | [16] 88.5% | [17] 103% | [18] 104% | [19] 101% | [20] 99.1%
